Measurements: PubChem BioAssay
Calls of active or inactive are those of the source. Unless noted, no rule for the calls is given here.

How the values were obtained:
[1] = resazurin metabolic signal in HepG2 cells – cell-based, resazurin fluorescence, 24 h, PK04 Diversity Set, profiling panel (AID 1172); details: HepG2 viability, higher = more signal
[2] = budding yeast growth changes without added modifier – OD600, strain BY4716, 24 h, basal condition, primary screen (AID 1173); details: S. cerevisiae BY4716 growth, OD600, 24 h; higher = more signal, called active from +8 up or from −8 down
[3] = viability profiling in MM1S myeloma cells – cell-based, resazurin fluorescence, basal, 24 h, PK04 Diversity Set, profiling panel (AID 1174); details: higher = more signal, called active from +8 up or from −8 down;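 also: MM1S multiple myeloma cell line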
[4] = biological target: Dihydroorotate dehydrogenase (quinone), mitochondrial (Plasmodium falciparum (isolate 3D7)) (UniProt Q08210); test: inhibition of P. falciparum DHODH – biochemical, C-terminal His tag, absorbance 600 nm, primary screen (AID 1175); details: PfDHODH enzyme, DCIP absorbance 600 nm; higher = more signal, called active from +8 up or from −8 down;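 also: recombinant parasite enzyme with a five histidine tag at its C terminus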
[5] = inhibition of PAO1 biofilm formation – strain PAO1, LB-PBS medium, absorbance 600 nm, primary screen (AID 1176); details: P. aeruginosa PAO1 growth/biofilm, A600, 12 h; higher = more signal
[6] = growth modulation of vineyard yeast isolate – strain RM11-1a, OD600, basal, 24 h, primary screen (AID 1177);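 also: cultures grown under basal conditions with no added stressor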; details: S. cerevisiae RM11-1a growth, OD600, 24 h; higher = more signal, called active from +8 up or from −8 down
[7] = growth of efflux-deficient E. coli DRC39 – strain DRC39, OD650, 24 h, E. coli filamentation inducers, primary screen (AID 1178);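 also: growth measured as culture turbidity by optical density at 650 nm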; details: E. coli DRC39 acrAB, higher = more signal, called active from +8 up or from −8 down
[8] = growth of efflux-deficient E. coli DRC39 – strain DRC39, OD650, 48 h, E. coli filamentation inducers, primary screen (AID 1179);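 also: screen aims at cell division blockers that make cells filament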; details: E. coli DRC39 delta-acrAB growth, higher = more signal, called active from +8 up or from −8 down
[9] = viability profiling in RPMI8226 myeloma cells – cell-based, resazurin fluorescence, basal, 24 h, PK04 Diversity Set, profiling panel (AID 1180); details: higher = more signal;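 also: RPMI8826 multiple myeloma cell line at 5000 cells per well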
[10] = biological target: E3 ubiquitin-protein ligase XIAP (Homo sapiens) (UniProt P98170); test: small molecules binding XIAP protein – biophysical, small-molecule microarray, fluorescence 635 nm, primary screen (AID 1181); details: higher = more signal;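 also: score merges 667 nm emission and signal to noise over triplicate slides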
[11] = test system: XIP peptide (Xip251-270) binding; test: XIP fragment 251-270 binding compounds – biochemical, small-molecule microarray, fluorescence 635/667 nm, 0.1 µg/mL protein, primary screen (AID 1182); details: fluorescent protein binding, 635 nm, higher = more signal, called active from +8 up or from −8 down
XIP peptide (Xip251-270) = test: compounds binding XIP fragment 251-270 – biochemical, small-molecule microarray, fluorescence 635/667 nm, 0.5 µg/mL protein, primary screen (AID 1183); details: fluorescence 635 nm, higher = more signal
[12] = blood-stage malaria parasite viability loss – strain 3D7, DAPI fluorescence, 100 nL, primary screen (AID 1184);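 also: parasites grown inside human red blood cells in medium with human serum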; details: P. falciparum 3D7 growth, 3 d, higher = more signal
[13] = biological target: Homeobox protein Hox-A13 (Mus musculus) (UniProt Q62424); test: disruptors of Hoxa13 oligonucleotide interaction – biochemical, fluorescence polarization, labeled oligonucleotide, primary screen (AID 1185); details: Hoxa13:DNA binding, 15 min, higher = more signal, called active from +8 up or from −8 down
[14] = blockers of DNA damage checkpoint Chk1 activation – imaging, HeLa, hydroxyurea, phospho-Chk1 antibody, percent positive cells, primary screen (AID 1186); details: hydroxyurea-induced phospho-Chk1 immunofluorescence imaging, higher = more signal
[15] = blockers of DNA damage checkpoint Chk1 activation – imaging, HeLa, hydroxyurea, phospho-Chk1 nuclear intensity, primary screen (AID 1187); details: hydroxyurea-induced phospho-Chk1 immunofluorescence imaging, higher = more signal

Homeobox protein Hox-A13 (Mus musculus), sequence (Q62424 whole entry, looked up): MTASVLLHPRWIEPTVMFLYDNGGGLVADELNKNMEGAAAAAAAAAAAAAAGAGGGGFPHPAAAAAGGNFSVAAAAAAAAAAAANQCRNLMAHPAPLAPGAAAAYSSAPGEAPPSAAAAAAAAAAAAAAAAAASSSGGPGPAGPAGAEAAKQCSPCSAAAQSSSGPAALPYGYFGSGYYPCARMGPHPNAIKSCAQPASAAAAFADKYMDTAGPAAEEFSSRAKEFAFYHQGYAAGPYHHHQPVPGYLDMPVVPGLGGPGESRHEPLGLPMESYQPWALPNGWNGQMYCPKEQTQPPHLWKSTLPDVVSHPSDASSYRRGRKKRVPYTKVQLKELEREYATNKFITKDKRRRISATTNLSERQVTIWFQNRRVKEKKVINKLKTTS
Dihydroorotate dehydrogenase (quinone), mitochondrial (Plasmodium falciparum (isolate 3D7)), sequence (Q08210 whole entry, looked up): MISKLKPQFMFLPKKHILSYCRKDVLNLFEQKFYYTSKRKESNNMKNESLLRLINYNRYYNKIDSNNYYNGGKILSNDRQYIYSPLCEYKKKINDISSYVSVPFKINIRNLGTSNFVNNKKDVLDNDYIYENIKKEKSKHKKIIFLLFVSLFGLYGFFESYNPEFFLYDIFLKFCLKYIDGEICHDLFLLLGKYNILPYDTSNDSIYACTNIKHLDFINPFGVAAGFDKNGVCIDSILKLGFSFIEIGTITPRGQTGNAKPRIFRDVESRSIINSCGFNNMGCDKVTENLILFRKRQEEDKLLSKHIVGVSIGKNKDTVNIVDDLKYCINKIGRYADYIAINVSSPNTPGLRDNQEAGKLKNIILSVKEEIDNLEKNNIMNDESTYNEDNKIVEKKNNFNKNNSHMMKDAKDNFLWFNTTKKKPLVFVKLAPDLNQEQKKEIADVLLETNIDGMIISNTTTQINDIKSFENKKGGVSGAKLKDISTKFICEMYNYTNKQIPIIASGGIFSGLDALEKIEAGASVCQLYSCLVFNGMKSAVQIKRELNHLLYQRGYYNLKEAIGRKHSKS
E3 ubiquitin-protein ligase XIAP (Homo sapiens), sequence (P98170 whole entry, looked up, the tested form may be a part): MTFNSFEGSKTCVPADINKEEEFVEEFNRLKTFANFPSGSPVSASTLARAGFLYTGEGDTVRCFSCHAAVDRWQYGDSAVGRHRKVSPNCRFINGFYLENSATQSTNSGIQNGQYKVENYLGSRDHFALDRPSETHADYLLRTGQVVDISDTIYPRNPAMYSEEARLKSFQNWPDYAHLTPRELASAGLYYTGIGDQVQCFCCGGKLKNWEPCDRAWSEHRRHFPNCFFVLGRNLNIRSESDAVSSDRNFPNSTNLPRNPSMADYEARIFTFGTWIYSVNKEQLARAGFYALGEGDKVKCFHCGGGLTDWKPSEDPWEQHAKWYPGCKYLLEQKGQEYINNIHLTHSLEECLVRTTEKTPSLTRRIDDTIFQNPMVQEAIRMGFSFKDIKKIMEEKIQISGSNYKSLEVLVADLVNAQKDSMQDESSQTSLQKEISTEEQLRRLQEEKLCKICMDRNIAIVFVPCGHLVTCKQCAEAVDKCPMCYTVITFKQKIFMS

Compound | z-score [1] | z-score [2] | z-score [3] | composite z-score [4] | z-score [5] | z-score [6] | z-score [7] | z-score [8] | z-score [9] | composite z-score [10] | composite z-score [11] | composite z-score (XIP peptide (Xip251-270)) | z-score [12] | z-score [13] | z-score [14] | z-score [15]
O=C1C[C@@](C(=O)O)(c2ccc([N+](=O)[O-])cc2)[C@@H](c2ccc(CO)cc2)N1CC12CC3CC(CC(C3)C1)C2 | -0.246 | -0.418 (inactive) | -0.646 (inactive) | -3.13 (inactive) | 0.692 (inactive) | 1.08 (inactive) | 0.667 (inactive) | 0.507 (inactive) | -0.474 | -0.234 | 0.312 (inactive) | 0.748 | -0.626 | -3.96 (inactive) | -0.226 (inactive) | -0.715 (inactive)
C#CCOC(=O)N[C@H](C=CCCCC)c1ccccc1 | 0.063 | 0.578 (inactive) | -0.883 (inactive) | -0.837 (inactive) | 0.936 (inactive) | -0.0736 (inactive) | -0.467 (inactive) | -0.424 (inactive) | -0.137 | -0.0133 | 0.0811 (inactive) | -0.632 | -0.817 | -3.62 (inactive) | 0.163 (inactive) | 0.195 (inactive)
C/C=C/[C@@H](CCn1cc([C@H](O)c2ccccc2)nn1)[Si](C)(C)c1ccc(OC)cc1 | 0.121 | -1.5 (inactive) | -0.567 (inactive) | -0.222 (inactive) | 0.0002 (inactive) | 0.72 (inactive) | 0.508 (inactive) | -0.253 (inactive) | -0.472 | -0.0918 | 0.895 (inactive) | 0.778 | -0.689 | -6.33 (inactive) | 0.546 (inactive) | -0.159 (inactive)
CC(C)[Si](C#C[Si](C(C)C)(C(C)C)C(C)C)(O[C@H](C)c1cn(Cc2cccc(Cl)c2)nn1)C(C)C | 0.205 | 0.916 (inactive) | 1.77 (inactive) | 0.621 (inactive) | 0.444 (inactive) | 0.0575 (inactive) | 2.07 (inactive) | 1.52 (inactive) | 1.68 | -0.205 | -0.109 (inactive) | -0.0612 | 0.293 | 0.702 (inactive) | 0.0695 (inactive) | 0.153 (inactive)
C[N+](C)(C)CCCCNC(=O)[C@H]1C[C@H]2C(=O)NCC(=O)N2[C@H]1c1ccc(O)cc1 | -0.103 | 0.105 (inactive) | -0.511 (inactive) | -29.2 (active) | 0.28 (inactive) | -0.279 (inactive) | 0.703 (inactive) | 1.35 (inactive) | -0.253 | -0.17 | 0.696 (inactive) | 0.922 | 0.258 | -0.735 (inactive) | -1.02 (inactive) | -0.701 (inactive)
C=CCNC(=O)[C@H]1[C@@H]2C(=O)O[C@@H](c3ccccc3)[C@@H](c3ccccc3)N2[C@@H](c2ccc(O)cc2)[C@]12C(=O)N(C(=O)OCCOC)c1ccc(C#CC3(O)CCCCCC3)cc12 | -0.0051 | -0.897 (inactive) | 0.221 (inactive) | 0.157 (inactive) | 0.806 (inactive) | 2.27 (inactive) | 0.665 (inactive) | 0.951 (inactive) | 0.41 | 0.0479 | 1.44 (inactive) | 0.842 | 0.351 | -2.42 (inactive) | -0.213 (inactive) | 0.382 (inactive)
C#CCNS(=O)(=O)N(C)C | 0.175 | -0.61 (inactive) | -0.207 (inactive) | 0.196 (inactive) | -0.218 (inactive) | 0.648 (inactive) | -0.263 (inactive) | 0.56 (inactive) | 0.544 | -0.05 | 0.153 (inactive) | 0.0198 | -0.265 | -0.146 (inactive) | -0.271 (inactive) | 0.0602 (inactive)
O=C1C2C=CC(C(O)c3cccc4ccccc34)N(Nc3ccccc3)C2C(=O)N1c1ccccc1 (centres undefined) | 0.451 | -3.11 (inactive) | 0.0605 (inactive) | 0.651 (inactive) | 1.6 (inactive) | -0.0805 (inactive) | -0.148 (inactive) | 0.133 (inactive) | -0.0011 | 0.197 | 0.179 (inactive) | 0.807 | -0.176 | -0.231 (inactive) | 0.107 (inactive) | -0.294 (inactive)
[N-]=[N+]=NCc1ccccc1[C@H]1OC(c2ccc(OCCCO)cc2)=N[C@@]1(Cc1ccccc1N=[N+]=[N-])C(=O)NCCN1CCOCC1 | -0.634 | -1.11 (inactive) | -1.22 (inactive) | 1.15 (inactive) | 0.591 (inactive) | 1.41 (inactive) | -0.0057 (inactive) | -0.357 (inactive) | -1.17 | -0.0414 | 0.175 (inactive) | 0.795 | -2.21 | -3.06 (inactive) | 0.0262 (inactive) | -0.0057 (inactive)
